The values below come from PubChem BioAssay AID1332 (Southern Research Institute, 2008).

Molecules are shown by their SMILES. Converted amounts (≈) assume the structure as drawn. Hit rate of the full screen: of about 1,100 compounds, about 170 (15%) were called active. How the calls were made is not given here. These entries were drawn from the full list. Some results are limits rather than exact numbers.

A short description of this test: Confirmatory growth inhibition assay, mycobacterium tuberculosis h37rv, with cytotoxicity (AID 1332).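 On CC50: Vero cells exposed to compounds for 72 hours.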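 On IC50: bacteria incubated 7 days before adding Alamar blue readout reagent.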 To be noted: M. tuberculosis H37Rv growth inhibition; CC50: measured here: Vero cell cytotoxicity; IC50: measured here: IC50 H37Rv replicates.
Turning to `CCOC(=O)[C@H](CCc1ccccc1)N[C@@H](C)C(=O)N1C(C(=O)O)C[C@@H]2CCC[C@@H]21` (stereo partly specified), the IC50 is over 20 µg/mL and the molecule was called inactive.
For `C[C@@H]1NC(=O)NC1=O` the same measures were over 20 µg/mL and “inactive”.
For `C[N+](C)(CCOc1ccccc1)Cc1ccccc1` the same measures were over 20 µg/mL and “inactive”.
On to `CN1C[C@H](C(=O)N[C@]2(C)O[C@@]3(O)[C@@H]4CCCN4C(=O)[C@H](Cc4ccccc4)N3C2=O)CC2c3cccc4[nH]cc(c34)C[C@H]21` (stereo partly specified), for which the IC50 is over 20 µg/mL and the molecule was classed as inactive.
In the same order, the values of `NCC1CCC(C(=O)O)CC1` (stereo unspecified) are over 20 µg/mL and “inactive”.
For `C[C@]12CC[C@@H]3c4ccc(O)cc4CC[C@H]3[C@@H]1C[C@@H](O)[C@@H]2O` the same measures were over 20 µg/mL and “inactive”.
Take `O=C(O)C1CCCNC1` (stereo unspecified): the IC50 was over 20 µg/mL and the call was inactive.
In the same order, the values of `COC(=O)[C@@H]1[C@H]2C[C@H]3c4[nH]c5ccccc5c4CCN3C[C@@H]2CC[C@@H]1O` are over 20 µg/mL and “inactive”.
For `COC(=O)[C@H]1[C@H]2C[C@H]3c4[nH]c5ccccc5c4CCN3C[C@@H]2CC[C@@H]1O` the same measures were over 20 µg/mL and “inactive”.
In the same order, the values of `CCOC(=O)Oc1c(OC)cc(C(=O)O[C@@H]2C[C@@H]3CN4CCc5c([nH]c6cc(OC)ccc56)[C@H]4C[C@@H]3[C@H](C(=O)OC)[C@H]2OC)cc1OC` are 7.94 µg/mL (≈ 11.9 µM) and “active”.
On to `COC(=O)[C@H]1[C@H]2C[C@@H]3c4[nH]c5cc(OC)ccc5c4CCN3C[C@H]2C[C@@H](OC(=O)/C=C/c2cc(OC)c(OC)c(OC)c2)[C@@H]1OC`, for which the CC50 is over 6 µg/mL, the IC50 came out at 4.23 µg/mL (≈ 6.67 µM) and the molecule was classed as active.
In the case of `CN1CCc2c(c3ccccc3n2Cc2ccccc2)C1`, the IC50 is over 20 µg/mL and the result was inactive.
For `C[C@H](CCC(=O)O)[C@H]1CC[C@H]2[C@@H]3[C@H](O)C[C@@H]4C[C@H](O)CC[C@]4(C)[C@H]3CC[C@]12C` the same measures were over 20 µg/mL and “inactive”.
Take `CC(C)(Sc1cc(C(C)(C)C)c(O)c(C(C)(C)C)c1)Sc1cc(C(C)(C)C)c(O)c(C(C)(C)C)c1`: the IC50 is over 20 µg/mL and the outcome was inactive.
On to `Cn1c(-c2ccc3c(c2)OCO3)cc(=O)c2ccccc21`, for which the IC50 is over 20 µg/mL and the molecule was classed as inactive.
In the same order, the values of `CC(C)(C)NCC(O)COc1cccc2c1CC(O)C(O)C2` (stereo unspecified) are over 20 µg/mL and “inactive”.
In the same order, the values of `CCN1C[C@]2(COC)CC[C@H](OC)[C@@]34C1[C@]1(OCO[C@@]15C[C@H](OC)[C@H]1C[C@@H]3[C@@H]5[C@H]1OC)[C@@H](O)[C@H]24` are over 20 µg/mL and “inactive”.
Consider `c1ccc(CNc2ncnc3nc[nH]c23)cc1`, for which the IC50 is over 20 µg/mL and the result was inactive.
For `NC(N)=NS(=O)(=O)c1ccc(N)cc1` the same measures were over 20 µg/mL and “inactive”.
As for `CN1C2CCCC1CC(=O)C2`, the IC50 was over 20 µg/mL and the outcome was inactive.
In the same order, the values of `CCOC(=O)Nc1ccc2c(c1)N(C(=O)CCN1CCOCC1)c1ccccc1S2` are over 20 µg/mL and “inactive”.
For `O=C1OC(CN2CCOCC2)CN1/N=C/c1ccc([N+](=O)[O-])o1` (stereo unspecified) the same measures were over 20 µg/mL and “inactive”.
As to `CNCCCC1c2ccccc2C=Cc2ccccc21`, the CC50 was over 6 µg/mL, the IC50 is 17.4 µg/mL (≈ 66 µM) and the molecule was called active.
Consider `CCN(CC)CCOC(=O)C(c1ccccc1)c1ccccc1`, for which the IC50 is over 20 µg/mL and the result was inactive.
For `O=C1N=C(O)CN1/N=C/c1ccc(-c2ccc([N+](=O)[O-])cc2)o1` the same measures were over 20 µg/mL and “inactive”.
For the molecule `O=S(=O)(O)c1cc(O)ccc1O`, the IC50 is over 20 µg/mL and the result was inactive.
In the same order, the values of `COC(=O)[C@H]1[C@H]2C[C@@H]3c4[nH]c5cc(OC)ccc5c4CCN3C[C@H]2C[C@@H](OC(=O)c2cc(OC)c(OC)c(OC)c2)[C@@H]1OC` are 2.32 µg/mL (≈ 3.81 µM) and “active”.
Take `CC[C@@H](C(=O)[C@@H](C)[C@@H](O)[C@H](C)CCc1ccc(C)c(O)c1C(=O)O)[C@H]1O[C@](CC)([C@H]2CC[C@](O)(CC)[C@H](C)O2)C[C@@H]1C`: the CC50 was over 6 µg/mL, the IC50 came to 6.19 µg/mL (≈ 10.5 µM) and the molecule was classed as active.
As for `COC(=O)[C@H]1[C@H]2C[C@H]3c4[nH]c5ccccc5c4CCN3C[C@H]2CC[C@@H]1O`, the IC50 was over 20 µg/mL and the call was inactive.
For `CC1(C)OC(=O)NC1=O` the same measures were over 20 µg/mL and “inactive”.
For `O=C(O)CCC(=O)Nc1ccc(S(=O)(=O)Nc2nccs2)cc1` the same measures were over 20 µg/mL and “inactive”.
For `Nc1ccc(S(=O)(=O)c2ccc(N)cc2)cc1` the same measures were 9.09 µg/mL (≈ 36.6 µM) and “active”.
As for `C[C@]12C=CC(=O)C=C1CC[C@@H]1[C@@H]2[C@@H](O)C[C@@]2(C)[C@H]1CC[C@]2(O)C(=O)CO`, the IC50 is over 20 µg/mL and the molecule was called inactive.
For `CC(=O)Oc1ccccc1C(=O)Oc1ccccc1C(=O)O` the same measures were over 20 µg/mL and “inactive”.
In the case of `CCOC(=O)[C@H](CCc1ccccc1)N[C@@H](C)C(=O)N1CCC[C@H]1C(=O)O`, the IC50 is over 20 µg/mL and the call was inactive.
In the same order, the values of `CO[C@H]1C[C@H](O[C@H]2[C@H](C)[C@@H](O[C@@H]3O[C@H](C)C[C@H](N(C)C)[C@H]3OC(C)=O)[C@@H](C)C[C@@]3(CO3)C(=O)[C@H](C)[C@@H](OC(C)=O)[C@@H](C)[C@@H](C)OC(=O)[C@@H]2C)O[C@@H](C)[C@@H]1OC(C)=O` are over 20 µg/mL and “inactive”.
As for `CN(C)CCn1nnnc1SCC1=C(C(=O)O)N2C(=O)[C@@H](NC(=O)Cc3csc(N)n3)[C@H]2SC1`, the IC50 was over 20 µg/mL and the result was inactive.
For the molecule `O=c1[nH]c(=O)n([C@H]2CC(O)[C@@H](CO)O2)cc1I` (stereo partly specified), the IC50 is over 20 µg/mL and the result was inactive.
With `COc1cc(NS(=O)(=O)c2ccc(N)cc2)nc(OC)n1`, the IC50 stood at 12.6 µg/mL (≈ 40.7 µM) and the result was active.

As a reminder, the IC50 is the midpoint of a concentration-inhibition curve. High values mean weaker potency in that assay, low ones greater potency in that assay. One may read the CC50 as the concentration giving 50% cytotoxicity.
